Test results taken from PubChem BioAssay (NCI).
This is part of a sample that, as a whole, favours compounds with a hit. Of some 79,000 tested, about 15% had one in any assay. Values without a mark were called inactive. The source made the active and inactive calls. Cut-off read from the data, not from the text of the source: active = growth inhibition above about 70%; inactive = the rest.

Experiments:
[1] = NCI Yeast Anticancer Drug Screen. Data for the rad50 strain (AID 155);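 note: 0% = growth of vehicle-only cultures of the same strain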; settings: S. cerevisiae rad50 strain growth inhibition, active compounds read high
In short: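 A DNA repair-deficient yeast mutant serves as the test organism; compound-induced growth inhibition is calculated against vehicle-treated cells.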

[2] = NCI Yeast Anticancer Drug Screen. Data for the mec2-1 strain (AID 157); settings: S. cerevisiae mec2-1 strain, active compounds read high
In short: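 Vehicle-treated cultures served as reference for growth inhibition of compound-exposed mec2-1 yeast.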

[3] = NCI Yeast Anticancer Drug Screen. Data for the sgs1 mgt1 strain (AID 161);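 note: 0% = growth of cultures given vehicle only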; settings: S. cerevisiae sgs1 mgt1 strain, active compounds read high
In short: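 Genetically altered yeast, compound exposure, growth inhibition relative to vehicle.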

[4] = NCI Yeast Anticancer Drug Screen. Data for the cln2 rad14 strain (AID 165);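 note: 0% = growth equal to vehicle treated cultures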; settings: S. cerevisiae cln2 rad14 strain, active compounds read high
In short: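 Each compound was tested on cln2 rad14 yeast. Inhibition of growth was calculated against vehicle-exposed controls.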

[5] = NCI Yeast Anticancer Drug Screen. Data for the bub3 strain (AID 167); settings: S. cerevisiae bub3 mutant strain, active compounds read high
In short: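 Inhibition values come from growth of compound-treated mutant yeast normalised to vehicle-treated controls.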

[6] = NCI Yeast Anticancer Drug Screen. Data for the mlh1 rad18 strain (AID 175); settings: S. cerevisiae mlh1 rad18 strain growth inhibition, active compounds read high
In short: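 Vehicle-treated cultures served as the reference for growth inhibition in a yeast strain carrying DNA damage repair alterations exposed to each compound.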

[7] = at 5.0 µM (retest, dose inferred, filed as 0.5)
[8] = at 50.0 µM (retest, dose inferred, filed as 5.0)

| Compound | growth inhibition [1, 7] | growth inhibition [1, 8] | growth inhibition ([1]; at 50.0 µM) | growth inhibition [2, 7] | growth inhibition [2, 8] | growth inhibition ([2]; at 50.0 µM) | growth inhibition [3, 7] | growth inhibition [3, 8] | growth inhibition ([3]; at 50.0 µM) | growth inhibition [4, 7] | growth inhibition [4, 8] | growth inhibition ([4]; at 50.0 µM) | growth inhibition [5, 7] | growth inhibition [5, 8] | growth inhibition ([5]; at 50.0 µM) | growth inhibition [6, 7] | growth inhibition [6, 8] | growth inhibition ([6]; at 50.0 µM) |
| --- | --- | --- | --- | --- | --- | --- | --- | --- | --- | --- | --- | --- | --- | --- | --- | --- | --- | --- |
| O=c1c2ccccc2[nH]c(=S)n1-c1cccc(C(F)(F)F)c1 | 65% | 69% | 72.2% (active) | 49% | 59% | 76.3% (active) | 55% | 59% | 77% (active) | 52% | 48% | 61.7% | 71% (active) | 77% (active) | 77.7% (active) | 79% (active) | 81% (active) | 69.2% |
| CCC(=O)C(CCN1CCC(N2C(=O)C(CCC#N)c3ccccc32)CC1)(c1ccccc1)c1ccccc1 (centres undefined) | -3% | -3% | -7.55% | -6% | -6% | -23.4% | 8% | -3% | 10.8% | -2% | 14% | 3.15% | -1% | -17% | 10.2% | -23% | 1% | 32.2% |
| CCO[C@@H]([CH2][Hg][Cl])[C@](C)([CH2][Hg][Cl])OCC | 99% (active) | 99% (active) | 99.4% (active) | 99% (active) | 99% (active) | 99.6% (active) | 99% (active) | 99% (active) | 99.5% (active) | 98% (active) | 99% (active) | 99.3% (active) | 99% (active) | 99% (active) | 99.3% (active) | 99% (active) | 99% (active) | 99.3% (active) |
| O=C1C(CCl)(CCl)CCC12CNC(Cl)(Cl)C2 (centres undefined) | -1% | 0% | 6.8% | -1% | 4% | 15.8% | 1% | 0% | 21.6% | 1% | 5% | 39.6% | -3% | -5% | 23.2% | -1% | 0% | 28.8% |
| O=[N+]([O-])c1ccc([N+](=O)[O-])c2ccccc12 | 37% | 99% (active) | 86.5% (active) | 47% | 99% (active) | 61.7% | 61% | 97% (active) | 91.1% (active) | 82% (active) | 97% (active) | 67.9% | 45% | 95% (active) | 85.7% (active) | 31% | 99% (active) | 22.8% |
| COC12C(COC(N)=O)C3=C(C(=O)C(C)=C(N)C3=O)N1CC1C2N1C (centres undefined) | 10% | 74% (active) | 43.6% | 16% | 84% (active) | 44.6% | 16% | 77% (active) | 55.7% | 1% | 77% (active) | 38.4% | 5% | 55% | 31% | 34% | 92% (active) | 75.8% (active) |
| NC(=O)/C=C/c1ccc([As]=O)cc1 (centres undefined) | 1% | 25% | 97.8% (active) | 1% | 22% | 98.7% (active) | 0% | 34% | 99.3% (active) | 9% | 3% | 96.5% (active) | 4% | 37% | 98.7% (active) | 5% | 39% | 99% (active) |
| CCOP(=O)(OCC)/C(C#N)=C/c1cccc(F)c1 | -9% | 45% | 73.8% (active) | -11% | 23% | 59.3% | -2% | 36% | 64.8% | 17% | 33% | 25.4% | -12% | 56% | 51.1% | -1% | 69% | 68.9% |
| CC(Cl)CN1COc2c3c(c4ccccc4c2C1)CN(CC(C)Cl)CO3 (centres undefined) | 0% | 98% (active) | 83.7% (active) | 2% | 99% (active) | 68.8% | -3% | 99% (active) | 82.8% (active) | 0% | 95% (active) | 77.5% (active) | 0% | 98% (active) | 66.4% | 0% | 97% (active) | 81.8% (active) |
| OCC1N2CCC(CC2)C1(O)O (centres undefined) | -2% | 5% | -11.8% | 2% | -3% | -6.9% | -3% | 1% | 0.1% | 2% | 2% | -16.1% | 1% | -4% | 34.5% | -2% | -4% | -12.7% |
| CC(C)(C)S.[Hg] | 68% | 98% (active) | 99.5% (active) | 99% (active) | 98% (active) | 99.7% (active) | 98% (active) | 99% (active) | 99.7% (active) | 99% (active) | 99% (active) | 99.2% (active) | 89% (active) | 99% (active) | 99.5% (active) | 75% (active) | 99% (active) | 99.5% (active) |
| CC[n+]1c(/C=C/c2ccc(N(CCCl)CCCl)cc2)ccc2cc(Br)ccc21 | 97% (active) | 97% (active) | 85.5% (active) | 96% (active) | 96% (active) | 84% (active) | 98% (active) | 98% (active) | 82.9% (active) | 90% (active) | 90% (active) | 82% (active) | 96% (active) | 96% (active) | 85.2% (active) | 96% (active) | 96% (active) | 82.2% (active) |
| O=[As]c1ccc(O)c(O)c1 (centres undefined) | 11% | 99% (active) | 97% (active) | -4% | 100% (active) | 99.4% (active) | -4% | 99% (active) | 99.5% (active) | -9% | 99% (active) | 98.8% (active) | 22% | 99% (active) | 99.2% (active) | 6% | 99% (active) | 99.3% (active) |
